High-throughput results: PubChem BioAssay, National Center for Advancing Translational Sciences (NCATS)
S2 tox = reduces viability in counter-screen for ATXN expression inhibitors; S2 cells (HEK-293 line with an ATXN2-luciferase reporter) viability, CellTiter-Fluor protease fluorescence, 24 h; Potency, µM (series often up to 56.7 µM), most hits filed as cytotoxic; hit rate 0.49% among 400,000; also: nearly all actives have a fitted effect of over 40% in size
Nrf2 inh = inhibitors of Nrf2 signaling. A549 ARE-Fluc reporter, luciferase luminescence, 18-24 h. Potency, µM (highest dose often 46 µM), inactives show at the top dose activity change, negative = inhibition, usual class: inhibitors. hit rate 2.1% among 360,000; also: % is scaled to controls: 0 for no effect and ±100 for the full control effect; nearly all actives have a fitted effect of over 60% in size
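A549 ARE_Fluc cells, 5000/well, 5% FBS OPTI-MEM; compounds in dose-response, 18-24 h at 37 °C/5% CO2; CellTiter-Fluor viability read (Ex 405/Em 525), then BugLite luciferase luminescence = Nrf2 activity.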
A549 viability = counter-screen for Nrf2 inhibitors: cytotoxicity in A549 cells | A549 ARE-Fluc cells, CellTiter-Fluor viability, 18-24 h | Potency, µM (doses to about 46 µM), without a hit: at the top dose activity change, negative = cytotoxicity, usual class: inhibitors | hit rate 0.16% among 390,000; also: % is scaled to controls: 0 for no effect and ±100 for the full control effect
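A549 ARE_Fluc cells in 5% FBS OPTI-MEM were exposed to compounds in concentration-response for 18-24 h at 37 deg C. Viability was read by CellTiter-Fluor fluorescence (Ex 405/Em 525) after 30 min, before the luciferase read.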
ATXN2 expr inh = reduces ATXN2 reporter expression in HEK-293 cells; hit rate 0.72% among 360,000; HEK-293 ATXN2-luciferase reporter, luminescence, 24 h; Potency, µM (top dose mostly 57 µM), without a hit: at the highest dose activity change, negative = inhibition, hits mostly inhibitors; also: % is scaled to controls: 0 for no effect and ±100 for the full control effect; nearly all actives have a fitted effect of over 55% in size
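qHTS (up to 57 uM final) was run with 24 h compound exposure of reporter cells at 37 °C. Each well was multiplexed: SteadyGlo luminescence measured ATXN2-luciferase expression after a fluorogenic Gly-Phe-AFC viability readout (25 uM final).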
Nrf2 ARE act = activates Nrf2 signaling; AREc32 ARE-luciferase reporter (MCF7-derived line), luminescence, 24 h; Potency, µM (series often up to 46.1 µM), without a hit: top-dose activation, usual class: activators; hit rate 0.31% among 410,000; AID 624171; also: % of control where 0% means no effect; nearly all actives have a fitted effect of over 65% in size
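Cells of the AREc32 ARE-luciferase line are plated in OPTI-MEM containing 5% FBS and left overnight at 37 deg C. Compounds are pinned in, incubation continues 24 hr, and firefly luciferase signal is then measured.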
Active calls of the source: *; i = inactive; ? = inconclusive; . = no result given; ! = not active in a repeat; [ ] = remark or other dose. In the library only some 2.9% were active in any assay of this set; here they are far more common. Calls follow the shape of the dose curve; as a rule, active = well fitted curve in the direction sought with a large enough effect; inconclusive = small, poorly fitted or top-dose-only effect, or another doubt; inactive = no such curve, though single readings can be large; an effect the other way counts as inactive or inconclusive. Potency is read from the fitted curve at half-maximal effect.

SMILES | S2 tox | Nrf2 inh | A549 viability | ATXN2 expr inh | Nrf2 ARE act
Clc1ccc(-c2ccnc(-n3cccc3)n2)s1 | i | 21% | 4% | 4% | ?
Cc1c(Cl)sn(-c2ccc(Cl)cc2)c1=O | 30µM* | 26µM* | ? | 8.9µM* | 0%
CCOc1ccc2c(c1)c(=O)c(C(=O)c1ccc3c(c1)OCO3)cn2Cc1cccc(F)c1 | ? | -8% | ? | -15% | 5%
C=C1C[C@@]2(O)O[C@@]3(C[C@H]2C(C)C)[C@H](C)CC[C@H]13 | . | . | . | -3% | .
COc1cc(=O)n2c(c1C(=O)NCc1ccco1)CCN(C(=O)c1c(F)ccc(F)c1F)CC2 | i | . | . | . | .
Cn1cc2ccc(-c3ccc4ncnc(NCc5cccs5)c4c3)cc2n1 | . | ? | -4% | . | .
OC1c2cc(Br)ccc2N=C2CCCN21 (stereo unspecified) | 16µM* | -18% | -25% | . | 0%
COc1ccc(C2Nc3ccccc3C(=O)N2Cc2ccccc2)cc1COc1ccc(Cl)cc1 (stereo unspecified) | . | -15% | -1% | . | .
O=c1c(Cl)c(Cl)cnn1Cc1ccccc1Cl | 10µM* | 10% | -3% | 8.9µM* | ?
COc1ccc2oc(-c3cccc(NC(=O)c4sc5c([N+](=O)[O-])cccc5c4Cl)c3)nc2c1 | i | 23% | 3% | 0% | -1%
COc1cccc(N2C(=O)c3ccccc3C2=O)n1 | . | 4% | 6% | . | .
Cc1sc2ncnc(N/N=C/c3cccc(O)c3)c2c1C | . | -4% | -5% | 40% | 8%
COc1ccccc1C1CN(Cc2cn(C)nc2C)Cc2ccccc2O1 (stereo unspecified) | i | . | . | . | .
O=C(Nc1ccc(F)cc1)c1ccc(-n2cncn2)c([N+](=O)[O-])c1 | i | 23µM* | -6% | -22% | 3%
Cc1nc(C)c(-c2ccc(SCC(=O)Nc3cccc(C)c3C)nn2)s1 | . | . | 5% | . | 5%
C#CCOCCOCCOCCNc1nc(N2CCN(C(=O)CCCCCCCCCCNC(=O)[C@H]([C@@H](C)CC)n3cc(CCCCCN)nn3)CC2)nc(N2CCN(C(=O)CCCCCCCCCCNC(=O)[C@H](CCCCN)n3cc(CCCC(=O)O)nn3)CC2)n1 | ? | 1% | -14% | ? | -3%
O=C(CSc1nnc(-c2cc3ccccc3cc2O)n1Cc1ccco1)c1ccc(F)cc1 | ? | 23µM* | . | -38% | 9%
COc1ccc(C(NC(=O)c2cccnc2)c2cc(Cl)c3cccnc3c2O)cc1OC (stereo unspecified) | i | ? | ? | 16µM* | -1%
Cn1nc(C(F)(F)F)c(/C=N/OC(=O)c2ccccc2Cl)c1SCc1ccc(Cl)cc1 | i | 21µM* | ? | -28% | -1%
CCn1nnnc1NCc1ccc(OCc2ccc(F)cc2Cl)c(OC)c1 | i | 21µM* | -7% | -20% | 0%
Cc1cc(S(=O)(=O)NCc2nc(N3CCCC3)c3cc(Cl)ccc3n2)c(C)s1 | i | . | . | . | .
Cn1c(=O)c2c(nc(SCC(=O)Nc3ccccc3)n2Cc2ccccc2F)n(C)c1=O | i | 7% | -10% | 17% | -1%
COc1ccc(OCC(=O)NNc2c3ccccc3nc3ccccc23)cc1 | ? | 21µM* | ? | ? | -1%
FC1(F)Oc2ccc(-c3ccc4ncnc(NCc5cccs5)c4c3)cc2O1 | . | 13µM* | -13% | . | .
O=C(Nc1ccc(CN2CCCCC2)cc1)c1cccc(Br)c1 | i | 3% | -5% | -11% | 8%
CC(=O)N1CCSc2ccc(S(=O)(=O)NCCc3ccc(Cl)cc3)cc21 | i | 15µM* | -18% | -27% | 0%
N#Cc1ccccc1OC1=NS(=O)(=O)c2ccccc21 | . | 0% | 12% | . | .
CCc1c(C)sc(NC(=O)c2cc(-c3ccc(OC)c(OC)c3)on2)c1C#N | i | ? | 0% | 9% | 0%
CCc1ccc(NC(=O)C(CC)Sc2nc3cc4c(cc3c(=O)n2Cc2ccco2)OCO4)cc1 (stereo unspecified) | ? | ? | -29% | ? | -1%
